# Abeta rescue = compounds reversing amyloid beta toxicity in yeast; yeast expressing A-beta42, growth rescue, OD600, 48 h; response scale: 0% DMSO, 100% iron-clioquinol control; Potency, µM (titrated, usually from 46.1 µM), most hits filed as activators; 410,000 tested, 0.063% active; note: nearly all actives have a fitted effect of over 55% in size
#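 Yeast growth medium received pinned compounds, then yeast cells expressing toxic A-beta were added; plates incubated at 30 C for 48 hr. Growth read as absorbance at 600 nm, normalized to DMSO and equimolar FeCl3 plus clioquinol controls.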
# TDP43 rescue = inhibitors of TDP-43 toxicity in yeast; TDP-43 expressing yeast growth rescue, BacTiter-Glo, 24 h; Potency, µM (titrated, usually from 46.1 µM), without a hit: at the top dose growth rescue (activation), most hits filed as activators; 410,000 tested, 1.8% active; AID 652104; note: % of control where 0% means no effect; nearly all actives have a fitted effect of over 50% in size
#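 Yeast cells expressing TDP-43 under galactose induction are exposed to compounds for 24 hr at 30 deg C. BacTiter-Glo luminescence measures growth, so protective compounds score as activators.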
# FUS yeast rescue = FUS proteinopathy suppression in yeast | S. cerevisiae FUS-expressing, growth rescue, OD600, 24 h | Potency, µM (doses to about 76.6 µM), actives largely listed as activators | 390,000 tested, 0.24% active | AID 1347120;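 note: plate controls were DMSO vehicle for no effect and reference control for full effect; nearly all actives have a fitted effect of over 55% in size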
#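 Steps: raffinose overnight preculture; dilution to OD 0.005 in 2% galactose minimal medium; compound addition (concentration series); 24hr at 30C, 99% humidity; absorbance read at 600 nm.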
# aSyn yeast inh = inhibitors of alpha-synuclein toxicity in yeast; Potency, µM (highest dose often 46.1 µM), without a hit: top-dose growth rescue (activation), hits mostly activators; 370,000 tested, 0.14% active; Yeast expressing alpha-synuclein, growth rescue, BacTiter-Glo, 24 h; note: % of control where 0% means no effect; nearly all actives have a fitted effect of over 65% in size
#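 Rescue of yeast growth: cells expressing toxic alpha-synuclein, induced in galactose at OD600 0.02, incubated with compound 24 h at 30 C. ATP luminescence quantified growth; inhibitors of toxicity appear as activators.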
# * marks the source's active call; other numbers are inactive results; i = inactive; ? = inconclusive; / = not tested or not shown; ! = a repeat was not active; [ ] = dose if it differs, or a comment. Only some compounds are listed: those with a hit (about 2.1% of all), similar ones and a draw of the others. Calls come from the whole dose curve; as a rule, active = well fitted curve in the direction sought with a large enough effect; inconclusive = small, poorly fitted or top-dose-only effect, or another doubt; inactive = no such curve, though single readings can be large; an effect the other way counts as inactive or inconclusive. Potency is the fitted concentration of half-maximal effect.
SMILES,Abeta rescue,TDP43 rescue,FUS yeast rescue,aSyn yeast inh
Cn1nc([N+](=O)[O-])nc1S(C)(=O)=O,i,20%,i,-11%
CC(C)(C)NC(=O)C[n+]1ccc(C(N)=O)cc1,i,1%,i,35µM*
O=C(c1cc(C2CC2)on1)N(C1CCCCC1)C1CCOCC1,/,/,i,/
CC1(C(=O)Nc2ccc3c(c2)OCCO3)CCN1C(=O)C1(c2ccccc2)CC1 (stereo not drawn),i,13µM*,i,4%
CC(CCC(C)[n+]1cccc(Br)c1)[n+]1cccc(Br)c1 (stereo not drawn),/,/,/,-10%
CN(C)C(=O)CC12CC3CC(C1)CC(CC(=O)N(C)C)(C3)C2,i,17%,i,1%
O=C(NCC(c1ccc2c(c1)OCO2)N1CCN(c2ccccc2)CC1)C(=O)Nc1ccccc1 (stereo not drawn),i,19%,i,/
Cc1noc2ncnc(Sc3ccc(Cl)cc3)c12,i,6.3µM*,i,-4%
CCc1ccccc1NC(=O)c1sc2nc(C)cc(C)c2c1N,i,18µM*,i,0%
COc1cc(NC(=O)CC2C(=O)OCCN2Cc2ccccc2)cc(OC)c1 (stereo not drawn),i,25µM*,i,/
Cc1ccc(CCNC(=O)CN2N=C(c3ccc(C)cc3)CCC2=O)cc1,i,?,i,/
Cn1nc(C(=O)NCc2ccccc2Cl)c2c1-c1ccccc1SC2,i,6%,i,/
COc1ccccc1C(=O)NCCSCc1c(F)cccc1Cl,i,19%,i,2%
COc1ccc(N2CC(C(=O)N3CCN(C(=O)c4ccco4)CC3)CC2=O)cc1 (stereo not drawn),i,-5%,i,-3%
O=CNc1ccc2c(c1)Cc1cc([N+](=O)[O-])ccc1-2,i,22µM*,i,15%
O=C1c2ccccc2C(=O)c2c1oc(C(F)(F)F)c2C(=O)c1ccccc1,i,3.5µM*,/,-49%
O=C(Nc1nnc(-c2ccc3c(c2)CCCC3)o1)c1ccccc1,?,5µM*,i,?
CCOC(=O)CN1C(c2ccc(O)cc2)Nc2ccc(Br)cc2C1c1ccccc1 (stereo not drawn),i,20µM*,/,14%
Cc1ccc(-n2ncc3c(SCc4cccnc4)ncnc32)c(C)c1,i,11%,i,-2%
COc1ccc(-c2nc(Cn3c(SCc4cccc(F)c4)nc4cccnc43)c(C)o2)cc1,i,20µM*,?,/
CC(C)NC(=O)Cn1nc(N2CCN(c3ccccc3)CC2)ccc1=O,i,15%,i,/
CCOc1ccc(C2=Nn3c(CC)nnc3SC2)cc1,i,18µM*,i,2%
Cc1ccc(C(=O)Nc2ccc(Br)cc2)cc1S(=O)(=O)NCc1ccccc1,i,?,i,/
COc1ccc(N(C(=O)c2snc(C(N)=O)c2N)C(C(=O)NCc2ccc(F)cc2)c2ccc(O)cc2)cc1 (stereo not drawn),i,-8%,28µM*,-1%
O=C(NCc1ccco1)C1CCCN(S(=O)(=O)c2ccc(F)cc2)C1 (stereo not drawn),/,/,i,/
SMILES,Abeta rescue,TDP43 rescue,FUS yeast rescue,aSyn yeast inh
CCOc1ccc(CCNC(=O)CSc2nnnn2-c2ccccc2Cl)cc1OCC,i,15%,i,7%
CCOC(=O)/C(=C\c1ccc(Cl)cc1)c1nc2sc(C)c(C)c2c(=O)[nH]1,i,18µM*,i,-54%
C=CCN1[C@H](CO)[C@H](c2ccccc2)[C@@H]1C#N,/,/,i,/
Cc1ccc(S(=O)(=O)N2[C@@H](c3ccc(F)cc3)C(C(=O)O)=CC[C@H]2c2cccc(C)c2)cc1,i,32µM*,i,2%
C=Cc1ccc(Cn2c(=O)n(-c3ccccc3C)c(=O)c3c4c(sc32)CN(C(C)=O)CC4)cc1,i,?,?,/
CN1CCc2nc3sc(C(=O)Nc4ccccc4OC(F)(F)F)c(N)c3cc2C1,i,18µM*,?,/
O=C(CCS(=O)(=O)c1ccccc1)Nc1nc(-c2ccccn2)cs1,i,25%,i,-2%
Cc1cc(SCC(=O)N(C)C2CCCCC2)nc2ccccc12,i,18µM*,i,0%
CN(C(=O)CNC(=O)c1ccc(Br)o1)C1CCCCC1,i,0%,/,2%
Cc1cc(=O)oc2c(C)c3occc3cc12,?,2.5µM*,i,?
NC(=O)[C@@H]1CC2(CC(c3cccc(NC(=O)COc4ccc(Cl)cc4)c3)=NO2)CN1C(=O)COc1ccc(Cl)cc1 (stereo partly drawn),i,-22%,18µM*,1%
CCCOc1ccc(-c2csc3ncn(Cc4ccc(C(=O)O)cc4)c(=O)c23)cc1,i,25µM*,i,-60%
C=C1NN(CC2CC2)C(=O)N1c1ccc(OCc2ccccc2)cc1,/,/,/,1%
C[C@H](O)C#Cc1ccc2c(c1)O[C@@H](CN(C)Cc1ccc(-c3ccccc3)cc1)[C@H](C)CN([C@@H](C)CO)S2(=O)=O,i,-2%,i,6%
COc1ccc([C@H]2CC(=O)C=C(c3ccc(SC)cc3)C2)cc1OC,i,0%,i,1%
Cc1ccc(N2C(S)=C(C#N)C(=O)NC23CCCCC3)cc1,i,22µM*,/,1%
O=C(CCC1N=C2c3ccccc3N=C(SCc3ccc(Cl)cc3)N2C1=O)NCCc1ccccc1 (stereo not drawn),i,15%,32µM*,/
Cn1c(COc2ccccc2)nnc1SCC(=O)Nc1ccc(S(=O)(=O)Nc2nccs2)cc1,/,/,i,/
C=CC[C@H](CC(=O)N(CCO)Cc1ccccc1)C(=O)N[C@H](COC(=O)[C@@H](CC=C)CC(=O)OC(C)(C)C)Cc1ccccc1,i,-15%,7.9µM*,-2%
CCCCc1cc(=O)oc2c(C)c(OCC(=O)N3CCC(C(=O)O)(c4ccccc4)CC3)ccc12,i,12%,28µM*,-10%
C/C(=N\Nc1nc(C(C)(C)C)cs1)c1ccccc1,i,22µM*,i,-26%
O=C(CS(=O)(=O)c1nc(-c2ccc(Cl)cc2)cn1-c1ccccc1)Nc1ccc(F)cc1F,i,14µM*,?,/
O=C(O/N=C\c1ccc(N2CCOCC2)c([N+](=O)[O-])c1)c1ccccc1Cl,i,14µM*,/,12%
Cc1ccc(OCC(=O)Nc2ccc(S(=O)(=O)N3CCCCC3)cc2)c([N+](=O)[O-])n1,i,-18%[0.397 µM],i,1%
O=C(c1ccc(NC(=S)Nc2ccc(Cl)c(Cl)c2)cc1)N1CCCC1,i,18µM*,i,-63%
Cc1ccc(C)c(S(=O)(=O)NCCc2csc(-c3ccc(Cl)cc3)n2)c1,i,22µM*,i,/
O=C(Cc1ccccc1)c1c[nH]c(C(=O)C(Cl)(Cl)Cl)c1,i,13µM*,i,3%
O=C(/C=C/c1ccc(F)cc1)NC(=S)NNC(=O)c1cnccn1,i,?,i,1%
CCCc1cc(C(=O)Cc2ccc(F)cc2)c(O)cc1O,i,?,i,-50%

# Screening results deposited in PubChem BioAssay by National Center for Advancing Translational Sciences (NCATS).
